TEAD-YAP block = TEAD-YAP interaction inhibition, primary screen, TEAD-YAP interaction inhibitor project, luminescence, HEK-TIYL cells. TEAD-Gal4/YAP UAS-luciferase luminescence. inhibition, % at 9.12 µM. actives 1.4% (n = 640,000). AID 1259422, 2018; in the data active = inhibition above about 32%;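 note: 0% = median of test compound wells and 100% = reference inhibitor wells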
MITF inh = MITF inhibitors, primary screen, biochemical, AlphaScreen, human. Microphthalmia-associated transcription factor (Homo sapiens), O75030. AlphaScreen MITF homodimerization, bead proximity signal. inhibition, % at 2.6 µM. actives 0.91% (n = 650,000). AID 1259374, 2018; in the data active = inhibition above about 50%;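 note: 0% = vehicle wells with protein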
FBW7 activator = FBW7 E3 ligase activators, primary screen, biochemical, AlphaScreen, human; F-box/WD repeat-containing protein 7 (Homo sapiens), Q969H0; AlphaScreen FBW7–phospho-cyclin E peptide binding, activator screen; normalized activity (activation), % at 26.1 µM; actives 0.13% (n = 650,000); AID 1259310, 2017; in the data active = normalized activity above about 1.9%;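 note: purified mutant Fbw7 with reduced substrate affinity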
Target sequence (Q969H0 whole entry, looked up): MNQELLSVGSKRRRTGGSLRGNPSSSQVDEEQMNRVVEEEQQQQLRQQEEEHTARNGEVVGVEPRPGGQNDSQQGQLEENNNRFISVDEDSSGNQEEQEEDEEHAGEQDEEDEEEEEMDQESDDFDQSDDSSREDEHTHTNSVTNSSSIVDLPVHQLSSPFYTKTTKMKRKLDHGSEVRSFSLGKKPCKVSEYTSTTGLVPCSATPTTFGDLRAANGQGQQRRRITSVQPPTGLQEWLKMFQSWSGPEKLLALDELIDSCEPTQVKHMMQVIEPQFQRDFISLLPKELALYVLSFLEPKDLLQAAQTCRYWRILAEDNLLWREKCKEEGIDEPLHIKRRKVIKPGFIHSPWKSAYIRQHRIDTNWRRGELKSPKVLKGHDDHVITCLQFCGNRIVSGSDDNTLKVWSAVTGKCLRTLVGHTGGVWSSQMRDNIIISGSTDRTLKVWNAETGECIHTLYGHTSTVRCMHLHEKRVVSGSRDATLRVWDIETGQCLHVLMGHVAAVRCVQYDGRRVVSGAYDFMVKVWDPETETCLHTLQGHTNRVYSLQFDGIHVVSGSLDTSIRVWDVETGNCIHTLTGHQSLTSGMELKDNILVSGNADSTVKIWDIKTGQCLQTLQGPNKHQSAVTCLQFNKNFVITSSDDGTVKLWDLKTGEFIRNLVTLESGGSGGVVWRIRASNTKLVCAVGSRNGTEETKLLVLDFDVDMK
GPR151 activ = activators of human GPR151, primary screen, cell-based, PathHunter beta-arrestin, luminescence; AID 1508602, 2020; PathHunter beta-arrestin GPR151 cells; activation, % at 11.2 µM; actives 1% (n = 650,000); G-protein coupled receptor 151 (Homo sapiens), Q8TDV0; in the data active = activation above about 4.9%;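 note: 0% = median of compound wells and 100% = cells with positive control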
Active calls of the source: *; ! = not active in a repeat. Sampled rows, rich in hits. Any-hit rate of the full collection: about 3.4%.

SMILES	TEAD-YAP block	MITF inh	FBW7 activator	GPR151 activ
CCCOCc1cc(CN2CCN(C)CC2)c(O)c2ncccc12	7	94*	-1	-2
Cc1[nH]c(=O)[nH]c(=O)c1S(=O)(=O)Nc1cccc(C(F)(F)F)c1	-1	-10	0	-2
CC(C)COC(=O)c1ccc2c(c1)C1C=CCC1C(C(=O)O)N2 (configuration not stated)	4	29	0	0
CN(C)S(=O)(=O)N1CCC(Oc2cccc(C(=O)NC3CCCCC3)c2)CC1	43*	-1	0	1
COc1ccc(-c2nc(NCc3nc4ccccc4[nH]3)c3ncn(C(C)C)c3n2)cc1	71*	0	0	0
CNC(=O)c1ccccc1Nc1cc(Nc2ccccn2)ncc1C(F)(F)F	83*	-8	0	0
C=CCNc1cc(-c2ccccn2)nc(-c2ccccn2)n1	50*	115*	-1	1
COC(=O)c1ccc(N2CCCC2)c(NS(=O)(=O)c2ccc(C)cc2)c1	41*	6	1	-1
Cc1cccc(NC(=O)C2(S(=O)(=O)c3ccc(Cl)cc3)CC2)c1	-9	-8	4.7*	-1
COc1ccc(CC(=O)Nc2cc(Nc3ccccc3-c3ncco3)c(C(F)(F)F)cn2)cc1	54*	-14	0	-1
CC(=O)Nc1nc(-c2nc3ccccc3s2)cs1	38*	3	0	-5
O=C(Nc1ccc(F)cc1F)c1ccc(Cl)c([N+](=O)[O-])c1	56*	11	0	-2
O=C(Cc1ccccc1)Nc1cccc(C(=O)OCC(=O)c2ccc([N+](=O)[O-])cc2)c1	-15	-7	0	-1
O=C(CSc1nc2ccccc2c(=O)n1CCCN1CCCCC1)Nc1ccccc1Cl	-18	-7	0	2
O=C1NC(=O)N(c2cccc(F)c2)C(=O)/C1=C/c1ccc(I)o1	11	78*	0	1
COc1ccc(C(=O)Nc2nnc(S(=O)(=O)N3c4ccc(C)cc4CC3C)s2)cc1 (configuration not stated)	-8	-3	0	0
CC[n+]1ccccc1/C=C/c1ccc(N(C)C)cc1	47*	1	0	2
O=CC12c3ccccc3C(c3ccccc31)C1C(=O)N(c3ccccc3)C(=O)C12 (configuration not stated)	19	6	0	-1
COC(=O)c1cccc(NC(=O)COc2ccccc2Br)c1	43*	3	0	0
CCOC(=O)c1c(C)[nH]c(C(=O)N/N=C\c2ccc([N+](=O)[O-])cc2)c1C	41*	5	0	-1
CC1(C)CC(=O)C2=C(C1)N(c1cccc(C(F)(F)F)c1)C(N)=C(C#N)C2c1ccc2c(c1)OCO2 (configuration not stated)	0	4	0	1
CCn1c(=O)c2c(nc3n2CCCN3c2ccc(Br)cc2)n(C)c1=O	1	2	0	0
Cc1ccccc1S(=O)Cc1ccc(C(=O)N2CCN(c3ccccn3)CC2)o1 (configuration not stated)	42*	15	0	1
Cc1ccc(C(=O)Nc2ccccc2NC(=O)c2ccc(C)o2)o1	5	-2	0	0
CS(=O)(=O)c1cccc(S(=O)(=O)N2CCN(Cc3ccccc3)CC2)c1	6	-12	0	0
SMILES	TEAD-YAP block	MITF inh	FBW7 activator	GPR151 activ
CC(C)S(=O)(=O)C1=NSC2=NC(=O)/C(=C\c3ccc(Br)o3)C(=N)N21	8	84*	-1	0
O=C1CSC(=S)N1c1ccc(F)cc1F	-1	0	0	1
COc1ccc(Cl)cc1NC(=S)NCc1cc(C)n(C)n1	-1	17	0	-1
O=[N+]([O-])c1c(N2CCCC2)ncnc1N1CCCC1	6	-2	0	0
CCOc1cc(CNCCO)ccc1OCc1ccccc1	-13	-15	0	-1
Cc1ccccc1/C=C1\N=C(c2ccc(Cl)c([N+](=O)[O-])c2)OC1=O	-13	21	0	-2
Cc1ccc2c(c1)N(CC(=O)Nc1ccc3c(c1)OCCO3)C(=O)CO2	14	11	0	-1
Nc1ccc2nc(-c3ccc(O)cc3)sc2c1	76*	11	0	-10
C(=C\c1nc2ccccc2[nH]1)/c1ccccc1	80*	-7	0	-10
COc1ccc(C2CC(=O)C3=C(C2)NC(C)=C(C(=O)OC2CCCC2)C3c2ccccc2F)cc1OC (configuration not stated)	48*	-16	0	-1
O=C(O)CCCN1C(=O)CSC1=S	57*	0	0	2
O=C(CCCCCn1c(=S)[nH]c2cc3c(cc2c1=O)OCO3)NCc1ccccc1	-1	4	0	1
Cc1ccc(-c2c(C)nn3c(NCCCN4CCOCC4)cc(C)nc23)cc1	15	12	0	0
C#CC(O)(c1ccc(OC)cc1OC)c1ccc(OC)cc1OC	33*	0	0	-2
CCc1ccc(C(=O)/C=C/Nc2ccccc2O)cc1	39*	2	0	-4
O=C1C=CC2=C3c4cc(O)c(O)cc4CC3(O)COC2=C1O (configuration not stated)	-16	92*	0	-1
COc1cccc(/C=N/Nc2ncnc3nc[nH]c23)c1	48*	8	0	-3
c1coc(-c2nnc(-c3cc4c(s3)CCCC4)o2)c1	54*	-6	0	-8
CNc1c([N+](=O)[O-])cc([N+](=O)[O-])c2cccnc12	5	5	0	0
CCN(CC)c1nc(NCc2nc3ccccc3[nH]2)nc(N2CCN(c3ccccn3)CC2)n1	34*	13	0	1
CC1(C)C(c2ccc(F)cc2)=[N+]([O-])C2(CCCCC2=O)N1O (configuration not stated)	-7	8	1	2
O=c1cc(CSc2nc3ccsc3c(=O)n2CCc2ccccc2)c2ccc(O)cc2o1	0	0	0	1
COC(=O)C[C@](O)(CCCC(C)(C)O)C(=O)O[C@@H]1C(OC)=C[C@]23CCCN2CCc2cc4c(cc2[C@H]13)OCO4	99*	3	1	-1
CCn1c2ccccc2c2cc(CN3CCN(Cc4cc(OC)ccc4O)CC3)ccc21	-18	62*	0	-1
CC(=O)Nc1ccc(NC(=O)c2cc(C)nc3ccc(F)cc23)cc1	2	0	0	2
Cc1cc(C(=O)CSc2nc(N)cc(=O)[nH]2)ccc1F	-14	-13	0	-1
CC(Nc1cc(N2CCN(C(=O)c3ccco3)CC2)ccc1[N+](=O)[O-])C12CC3CC(CC(C3)C1)C2 (configuration not stated)	43*	-14	0	1
COc1ccc(N/C=C(\C#N)C(N)=S)cc1OC	38*	10	0	0
Cc1cc(Cl)n(-c2ccc([N+](=O)[O-])cc2)n1	7	4	0	-1
O=c1c2c(-c3ccccc3)csc2nc2c3ccccc3c(NCCCN3CCOCC3)nn12	-4	19	1	0

Bioassay records as filed in PubChem BioAssay.
